Counter-ions that a name gives are not always drawn.
Key:
[1] = system: U-2932; assay: growth inhibition by drug alone (1 - RLU/untreated control) (fraction); higher = stronger inhibition; settings: 177Lu-lilotomab satetraxetan 0 ug/ml
Summary of the method: (§1)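 RIVA or U-2932 cells were left untreated or pretreated for 18 h with a radiolabelled anti-CD37 antibody conjugate (~600 MBq/mg) at 0.5 µg/ml for RIVA or 1 µg/ml for U-2932. The cells were then washed and seeded at 3,000 cells/well on plates pre-printed with the Selleck Cambridge Cancer Compound library, dosed at 10/100 nM for RIVA and 10/1,000 nM for U-2932. From day 3, RealTime-Glo luminescence was read daily after 1 h at 37°C. Growth inhibition was taken as one minus RLU over the mean of the untreated no-drug wells, of which there were 48 per plate.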

[2] = system: RIVA; assay: as above; settings: 177Lu-lilotomab satetraxetan 0 ug/ml
Summary of the method: as §1

[3] = system: U-2932; assay: growth inhibition by drug plus 177Lu-lilotomab satetraxetan (1 - RLU/untreated control) (fraction); higher = stronger inhibition; settings: 177Lu-lilotomab satetraxetan 1 ug/ml
Summary of the method: as §1

[4] = system: RIVA; assay: as above; settings: 177Lu-lilotomab satetraxetan 0.5 ug/ml
Summary of the method: as §1

| Structure (SMILES) | growth inhibition by drug alone ([1]; 10 nM, time (day): 3) | growth inhibition by drug alone ([1]; 10 nM, time (day): 4) | growth inhibition by drug alone ([1]; 10 nM, time (day): 5) | growth inhibition by drug alone ([1]; 10 nM, time (day): 6) | growth inhibition by drug alone ([1]; 1000 nM, time (day): 3) | growth inhibition by drug alone ([1]; 1000 nM, time (day): 4) | growth inhibition by drug alone ([1]; 1000 nM, time (day): 5) | growth inhibition by drug alone ([1]; 1000 nM, time (day): 6) | growth inhibition by drug alone ([2]; 10 nM, time (day): 3) | growth inhibition by drug alone ([2]; 10 nM, time (day): 4) | growth inhibition by drug alone ([2]; 10 nM, time (day): 5) | growth inhibition by drug alone ([2]; 10 nM, time (day): 6) | growth inhibition by drug alone ([2]; 100 nM, time (day): 3) | growth inhibition by drug alone ([2]; 100 nM, time (day): 4) | growth inhibition by drug alone ([2]; 100 nM, time (day): 5) | growth inhibition by drug alone ([2]; 100 nM, time (day): 6) | growth inhibition by drug plus 177Lu-lilotomab satetraxetan ([3]; 10 nM, time (day): 3) | growth inhibition by drug plus 177Lu-lilotomab satetraxetan ([3]; 10 nM, time (day): 4) | growth inhibition by drug plus 177Lu-lilotomab satetraxetan ([3]; 10 nM, time (day): 5) | growth inhibition by drug plus 177Lu-lilotomab satetraxetan ([3]; 10 nM, time (day): 6) | growth inhibition by drug plus 177Lu-lilotomab satetraxetan ([3]; 1000 nM, time (day): 3) | growth inhibition by drug plus 177Lu-lilotomab satetraxetan ([3]; 1000 nM, time (day): 4) | growth inhibition by drug plus 177Lu-lilotomab satetraxetan ([3]; 1000 nM, time (day): 5) | growth inhibition by drug plus 177Lu-lilotomab satetraxetan ([3]; 1000 nM, time (day): 6) | growth inhibition by drug plus 177Lu-lilotomab satetraxetan ([4]; 10 nM, time (day): 3) | growth inhibition by drug plus 177Lu-lilotomab satetraxetan ([4]; 10 nM, time (day): 4) | growth inhibition by drug plus 177Lu-lilotomab satetraxetan ([4]; 10 nM, time (day): 5) | growth inhibition by drug plus 177Lu-lilotomab satetraxetan ([4]; 10 nM, time (day): 6) | growth inhibition by drug plus 177Lu-lilotomab satetraxetan ([4]; 100 nM, time (day): 3) | growth inhibition by drug plus 177Lu-lilotomab satetraxetan ([4]; 100 nM, time (day): 4) | growth inhibition by drug plus 177Lu-lilotomab satetraxetan ([4]; 100 nM, time (day): 5) | growth inhibition by drug plus 177Lu-lilotomab satetraxetan ([4]; 100 nM, time (day): 6) |
| --- | --- | --- | --- | --- | --- | --- | --- | --- | --- | --- | --- | --- | --- | --- | --- | --- | --- | --- | --- | --- | --- | --- | --- | --- | --- | --- | --- | --- | --- | --- | --- | --- |
| NC(=O)Nc1cc(-c2cccc(F)c2)sc1C(=O)N[C@H]1CCCNC1 | 0.0534 | 0.00627 | -0.197 | -0.0587 | 0.942 | 0.955 | 0.959 | 0.962 | 0.0596 | 0.0145 | -0.0537 | -0.23 | 0.0812 | 0.0623 | 0.0116 | -0.14 | -0.0183 | 0.0423 | 0.122 | 0.155 | 0.964 | 0.971 | 0.974 | 0.978 | 0.318 | 0.362 | 0.396 | 0.43 | 0.139 | 0.161 | 0.178 | 0.185 |
| CC(C)C[C@H](NC(=O)CNC(=O)c1cc(Cl)ccc1Cl)B(O)O | -0.0591 | -0.0376 | 0.0132 | 0.111 | 0.983 | 0.984 | 0.984 | 0.985 |  |  |  |  |  |  |  |  | -0.0412 | -0.00704 | 0.027 | 0.197 | 0.984 | 0.985 | 0.985 | 0.987 | 0.38 | 0.491 | 0.522 | 0.525 | 0.656 | 0.686 | 0.668 | 0.59 |
| OC[C@H]1O[C@@H](n2cnc3c2N=CNC[C@H]3O)C[C@@H]1O [Pentostatin] | 0.1 | 0.0372 | -0.116 | -0.114 | -0.0219 | -0.074 | -0.147 | -0.0984 |  |  |  |  |  |  |  |  | -0.00817 | 0.056 | 0.0512 | 0.0351 | 0.0728 | 0.0721 | 0.118 | 0.207 | 0.472 | 0.557 | 0.557 | 0.555 | 0.399 | 0.488 | 0.5 | 0.513 |
| COc1cccc2c1C(=O)c1c(O)c3c(c(O)c1C2=O)C[C@@](O)(C(C)=O)C[C@@H]3O[C@H]1C[C@H](N)[C@H](O)[C@H](C)O1 [Daunorubicin HCl (Daunomycin HCl)] | 0.144 | 0.147 | 0.0841 | 0.0306 | 0.971 | 0.975 | 0.98 | 0.983 |  |  |  |  |  |  |  |  | 0.21 | 0.265 | 0.341 | 0.415 | 0.978 | 0.982 | 0.984 | 0.987 | 0.833 | 0.844 | 0.868 | 0.902 | 0.87 | 0.915 | 0.94 | 0.96 |
| CCOc1cc2ncc(C#N)c(Nc3ccc(OCc4ccccn4)c(Cl)c3)c2cc1NC(=O)/C=C/CN(C)C [Neratinib (HKI-272)] | -0.0556 | -0.0442 | -0.0146 | 0.0157 | -0.0267 | -0.00012 | -0.0352 | -0.0269 |  |  |  |  |  |  |  |  | -0.0172 | -0.00319 | 0.0327 | 0.194 | -0.0673 | 0.003 | 0.00224 | 0.0815 | 0.358 | 0.498 | 0.529 | 0.541 | 0.367 | 0.422 | 0.425 | 0.419 |
| COc1ccc(C2=N[C@@H](c3ccc(Cl)cc3)[C@@H](c3ccc(Cl)cc3)N2C(=O)N2CCNC(=O)C2)c(OC(C)C)c1 [Nutlin-3] | -0.04 | -0.0423 | -0.094 | -0.287 | -0.0802 | -0.0948 | -0.145 | -0.237 |  |  |  |  |  |  |  |  | -0.0474 | 0.00784 | 0.0366 | 0.0903 | -0.00272 | -0.0242 | 0.00355 | 0.11 | 0.386 | 0.472 | 0.502 | 0.521 | 0.328 | 0.467 | 0.479 | 0.496 |
| COc1cc2nccc(Oc3ccc(NC(=O)Nc4cc(C)on4)c(Cl)c3)c2cc1OC [Tivozanib (AV-951)] | 0.14 | 0.0745 | -0.00279 | -0.0876 | 0.0629 | 0.0968 | 0.0897 | 0.0763 |  |  |  |  |  |  |  |  | 0.0499 | 0.0836 | 0.127 | 0.144 | 0.13 | 0.217 | 0.26 | 0.368 | 0.453 | 0.547 | 0.57 | 0.565 | 0.438 | 0.535 | 0.537 | 0.526 |
| N#Cc1c(O)c2c(-c3ccc(-c4ccccc4O)cc3)csc2[nH]c1=O | 0.111 | 0.0478 | -0.0374 | -0.062 | 0.0299 | -0.017 | -0.0537 | 0.0109 |  |  |  |  |  |  |  |  | 0.00586 | 0.0777 | 0.105 | 0.108 | 0.0618 | 0.0835 | 0.123 | 0.191 | 0.57 | 0.613 | 0.615 | 0.612 | 0.402 | 0.488 | 0.487 | 0.49 |
| Cc1cccc(-c2[nH]c(C(C)(C)C)nc2-c2ccc3nccnc3c2)n1 | 0.121 | 0.0591 | -0.0391 | -0.0718 | 0.0282 | 0.0616 | 0.0184 | -0.0529 | -0.0404 | -0.00935 | -0.0953 | -0.422 | -0.418 | -0.28 | -0.32 | -0.559 | 0.0382 | 0.108 | 0.172 | 0.201 | 0.0486 | 0.0781 | 0.126 | 0.19 | 0.595 | 0.633 | 0.644 | 0.65 | 0.316 | 0.428 | 0.434 | 0.447 |
| O=NN(CCCl)C(=O)NC1CCCCC1 [Lomustine (CeeNU)] | 0.0125 | -0.0069 | -0.0761 | -0.178 | -0.00465 | 0.00866 | -0.0378 | 0.00712 |  |  |  |  |  |  |  |  | 0.00156 | 0.0498 | 0.0878 | 0.11 | -0.00262 | 0.0596 | 0.0893 | 0.149 | 0.573 | 0.596 | 0.607 | 0.603 | 0.383 | 0.486 | 0.488 | 0.501 |

— the supplement of paper PMC6897291
